Sampled rows, rich in hits. Any-hit rate of the full collection: about 4.7%.
TRHR ag = TRH receptor (human) agonism | TRHR cells, calcium flux fluo-8, FDSS agonist mode | P34981 | activation, % at 2 µM | AID 493084 | 360,000 compounds, 0.18% hits; further: 0% is about no effect
Target sequence (P34981 whole entry, looked up): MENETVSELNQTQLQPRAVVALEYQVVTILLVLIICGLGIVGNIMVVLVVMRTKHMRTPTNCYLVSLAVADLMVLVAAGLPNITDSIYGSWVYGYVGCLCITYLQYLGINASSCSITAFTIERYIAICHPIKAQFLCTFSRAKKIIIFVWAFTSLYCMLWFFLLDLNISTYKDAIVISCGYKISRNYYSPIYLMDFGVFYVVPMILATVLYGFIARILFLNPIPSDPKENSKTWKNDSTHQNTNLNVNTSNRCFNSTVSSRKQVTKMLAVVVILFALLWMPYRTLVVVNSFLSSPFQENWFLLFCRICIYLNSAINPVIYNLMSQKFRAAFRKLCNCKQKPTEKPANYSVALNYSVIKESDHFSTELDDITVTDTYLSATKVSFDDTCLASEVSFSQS
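Fluo-8-loaded TRHR cells; 10 s baseline, compound added, kinetic Ca2+ fluorescence read 1/s, agonist mode.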
D1 ag = agonists of human D1 dopamine receptor. 360,000 compounds, 1% hits. activation, % at 2 µM. HEK293 T-REx D1 cells, calcium flux, agonist mode; further: 0% is about no effect
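Inducible HEK293 T-REx D1 cells, force-coupled to calcium signalling, were plated at 4000 cells/well with tetracycline and held overnight at 30 C. After no-wash calcium dye loading, compound-evoked calcium rise over 180 s flagged agonists.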
TRHR PAM = allosteric enhancers of human TRH receptor. P34981. TRHR cells, fluo-8 calcium fluorescence, EC20 TRH enhancement. enhancement, % at 2 µM. 360,000 compounds, 0.66% hits. AID 493056; in the data active means enhancement above about 30%; further: 0% is about no effect
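Enhancer read-out: after compound pinning and an initial kinetic agonist-mode read, an EC20 of TRH (10 nM final) was injected and fluo-8 calcium signal (Ex 480/Em 530) followed at 1 s/cycle for 100 cycles in TRHR-expressing cells.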
D1 PAM = enhances dopamine response at the human D1 receptor. 360,000 compounds, 0.036% hits. potentiation, % at 10 µM. P21728. HEK293 TREx D1 cells, calcium flux, dopamine EC20 potentiation; in the data active means potentiation above about 30%; further: 0% is about no effect
D1 antagonist = human D1 dopamine receptor antagonism | activity change, negative = inhibition, % at 10 µM | P21728 | 360,000 compounds, 3.2% hits | AID 504652 | HEK293 TREx D1 cells, calcium flux, dopamine EC80; stronger effect = lower value; in the data active means activity change below about -30%; further: on the % scale 0 is the no-effect control and ±100 the full control effect
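Cells carrying a force-coupled, tetracycline-inducible human D1 receptor report calcium flux. Each well gets a 10 s baseline, compound with 180 s monitoring, then an EC80 dopamine stimulus with a second 180 s kinetic read.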
Numbers without * were called inactive. Unless noted, no stated cut-off is given here; in the data, active means activation above about 30%; inactive means the rest.

SMILES	TRHR ag	D1 ag	TRHR PAM	D1 PAM	D1 antagonist
CCc1nnc(SC(CC)C(=O)Nc2cccc(OC)c2)c2cc3oc(C)cc3n12 (configuration not stated)	0	1	-13	-3	-1
CCc1ccc(NCc2cc3cc(OC)c(OC)cc3n(CC(=O)Nc3ccc(F)cc3)c2=O)cc1	4	7	-5	-3	6
O=c1cc(CSc2ncn[nH]2)[nH]c2c(Cl)cccc12	0	1	2	-1	-20
C#CCOCCOCCOCCNc1nc(N2CCN(C(=O)CCCCCCCCCCNC(=O)[C@H](CCC(=O)O)n3cc(CCCCCN)nn3)CC2)nc(N2CCN(C(=O)CCCCCCCCCCNC(=O)[C@@H]([C@H](C)O)n3cc(C)nn3)CC2)n1	0	28	0	1	4
COc1ccc(-c2noc(CCC(=O)NCc3ccc(OC)cc3OC)n2)cc1	-1	7	8	-3	-11
NC(=O)c1nn(Cc2ccccc2)c(=O)c2ccccc12	0	-1	2	3	17
CCNC(=S)Nc1cc(OC)c(NC(=O)c2ccco2)cc1OC	0	2	0	0	-5
CCC(=O)N1N=C(c2cccs2)CC1c1ccco1 (configuration not stated)	-1	1	-4	-8	6
CCN(C(=O)c1ccc2c(c1)N(Cc1cccc(Cl)c1)C(=O)c1ccccc1S2=O)c1ccccc1 (configuration not stated)	0	0	-4	-6	-4
CCOc1ccc(C(=O)N(Cc2ccc(C(C)C)cc2)Cc2ccco2)cc1	3	4	-2	2	7
Clc1nc(-c2ccccn2)nc2scc(-c3ccccc3)c12	0	17	40*	-6	-16
O=[N+]([O-])c1ccc(-c2nc(Nc3cccc(O)c3)c3ccccc3n2)cc1	1	5	-4	-9	-33*
O=C(COC(=O)c1cc(Cl)ccc1O)c1ccc2c(c1)OCO2	0	3	38*	-4	-16
CCCCCCCCCCOC(=O)Cn1c(COc2ccccc2OC)[n+](C)c2ccccc21	-1	183*	-26	17	-23
CCN1C(=O)/C(=C/C=C2/SCCN2C)SC1=S	16	41*	-4	12	23
COc1ccc(NC(=O)c2ccco2)cc1NC(=O)c1cc(Cl)ccc1OC	0	-1	7	-4	4
O=C(NC(=S)Nc1ccc(Cl)cc1)c1ccccc1	5	13	9	-5	-53*
Cc1cc2nc(CCl)cc(=O)n2[nH]1	0	2	-1	-3	5
CN(NC(=O)Nc1ccc(Cl)cc1)c1c(Cl)c(Cl)nn1C	-1	10	0	-3	-40*
COCCNC(=O)c1c(N)n(-c2ccccc2)c2nc3ccccc3nc12	0	3	1	9	-1
O=C(CSc1ccccc1C(=O)O)NC1CCCCCCC1	0	1	-5	-3	-9
COc1ccc(N(CC(=O)NCCc2ccccc2)S(=O)(=O)c2c(C)nn(C)c2C)cc1	-1	-1	8	1	-13
N#Cc1ccc2[nH]c(CO)c(-c3ccccc3)c2c1	0	5	-1	-16	-40*
Cc1ccc(CNC(=O)c2ccc3c(O)c(S(=O)(=O)c4ccc(Cl)cc4)c(=O)[nH]c3c2)cc1	0	1	7	-6	6
Cc1ccc(S(=O)(=O)N(C)Cc2ccc(C(=O)N/N=C3\CC(=O)CC(C)(C)C3)cc2)cc1	0	-1	-1	-4	-42*
SMILES	TRHR ag	D1 ag	TRHR PAM	D1 PAM	D1 antagonist
CCOC(=O)N1CCN(Cc2nc3c(c(=O)n(C)c(=O)n3C)n2Cc2cc(C)ccc2C)CC1	-1	2	10	-7	-32*
CCOc1ccc(NS(=O)(=O)c2ccc(NC(=S)NC(=O)C(C)C)cc2)cc1	2	32*	9	-4	10
Cc1c(Cl)cccc1NC(=O)CSc1ccc(-c2ccccn2)nn1	0	0	2	1	3
NNC(=O)c1sccc1OCc1ccc(Cl)cc1Cl	0	10	-2	-6	-32*
COC(=O)c1ccc(C(=O)Nc2ccc(C(C)C)cc2N)cc1	0	-2	1	3	-40*
Cc1nc(-c2ccccn2)nc(N2CCOCC2)c1Cl	1	4	-3	1	-43*

Bioassay records from PubChem BioAssay.
